EWS-Fli block: EWS/Fli transcriptional activity inhibition; actives 0.67% (n = 350,000); A673 NR0B1-luciferase reporter, viability-normalised; inhibition, % at 12.6 µM; AID 651661;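 active means mean inhibition of at least 50% after viability correction, with every replicate also passing that limit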;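 further: firefly luciferase signal divided by Alamar Blue viability fluorescence both relative to DMSO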
KKLEB cytotox: CF airway cell cytotoxicity counter-screen | AID 602141 | actives 0.36% (n = 360,000) | KKLEB CF airway cells viability, ATPlite luminescence, overnight; stronger effect = lower value; cells stimulated with P. aeruginosa culture filtrate | activity change (cytotoxicity), % at 5 µM;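 active means corrected activity change at or below -50% at 5 µM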
CF NFkB block: blocks PAF-induced NF-kB reporter in cystic fibrosis cells | KKLEB NF-kB-GFP reporter, GFP fluorescence overnight | inhibition, % at 5 µM | actives 0.86% (n = 360,000) | AID 588850;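 active means at least 50% inhibition at 5 µM, scaled per plate between neutral and stimulator controls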;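 further: PAF is a Pseudomonas aeruginosa culture filtrate used as stimulus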
HIF-2a inh: blocks HIF-2a reporter activity; 786-0 RCC cells HIF-2a reporter, luciferase luminescence, overnight; inhibition, % at 18.8 µM; actives 0.72% (n = 360,000);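 active means inhibition of the luminescence signal of 40% or more relative to plate controls, in a single-dose primary screen at 18.75 µM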
PAX8 inh HTS: inhibitors of PAX8 transcriptional activity in RMG-I cells. RMG-I TPO-luciferase reporter, SteadyGlo, 24 h. inhibition, % at 12.6 µM. actives 1.2% (n = 360,000). AID 652154;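 active means mean replicate inhibition at least 60% with every replicate also reaching 60%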;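 further: luciferase light reporting Pax8 driven TPO promoter activity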
Mdm2 MdmX conf: Mdm2/MdmX (human) interaction inhibition, confirmed | SaOS-2 split-luciferase Mdm2/MdmX complementation, luminescence | shares compounds with HIF-2a inh | actives 99% (n = 740) | AID 504601 | inhibition, % at 8 µM;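 active means mean inhibition of the luminescence signal across two replicates at or above 26 percent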
Target sequence (O15151 whole entry, looked up): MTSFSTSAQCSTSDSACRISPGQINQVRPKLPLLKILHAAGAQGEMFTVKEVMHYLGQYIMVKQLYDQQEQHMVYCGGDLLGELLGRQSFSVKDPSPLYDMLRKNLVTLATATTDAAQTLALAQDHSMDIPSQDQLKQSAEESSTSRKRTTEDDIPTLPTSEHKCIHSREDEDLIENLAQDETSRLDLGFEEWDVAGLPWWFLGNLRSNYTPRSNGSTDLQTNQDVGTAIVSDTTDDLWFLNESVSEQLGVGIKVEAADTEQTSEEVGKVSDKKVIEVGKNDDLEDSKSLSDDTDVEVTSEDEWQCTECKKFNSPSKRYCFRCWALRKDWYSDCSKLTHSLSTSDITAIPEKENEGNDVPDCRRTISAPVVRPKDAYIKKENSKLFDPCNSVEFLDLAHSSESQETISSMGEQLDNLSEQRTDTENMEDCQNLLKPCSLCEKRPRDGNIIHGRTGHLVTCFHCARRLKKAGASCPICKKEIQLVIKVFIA
Target sequence (Q00987 whole entry, looked up): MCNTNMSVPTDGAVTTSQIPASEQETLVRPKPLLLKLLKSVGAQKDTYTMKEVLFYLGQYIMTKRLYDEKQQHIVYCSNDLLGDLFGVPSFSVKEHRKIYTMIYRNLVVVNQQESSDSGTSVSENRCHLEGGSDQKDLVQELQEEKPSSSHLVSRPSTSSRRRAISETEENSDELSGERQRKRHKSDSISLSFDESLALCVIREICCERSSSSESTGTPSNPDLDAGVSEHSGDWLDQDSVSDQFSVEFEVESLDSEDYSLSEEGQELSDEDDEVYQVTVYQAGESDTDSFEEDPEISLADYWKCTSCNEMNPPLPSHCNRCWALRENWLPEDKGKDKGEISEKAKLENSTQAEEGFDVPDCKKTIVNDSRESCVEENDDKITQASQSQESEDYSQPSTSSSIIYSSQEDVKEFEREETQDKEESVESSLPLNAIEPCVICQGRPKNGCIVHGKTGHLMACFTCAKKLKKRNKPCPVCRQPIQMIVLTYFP
HIF-2a inh conf: confirmation of HIF-2a inhibitors; shares compounds with HIF-2a inh; 786-0 RCC cells, HIF-2a luciferase reporter luminescence, overnight; actives 56% (n = 1,800); inhibition, % at 18.8 µM;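 active means mean inhibition across four replicates of at least 40 percent at the single tested concentration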
HIF-1a cs: HIF-1a inhibition counter-screen for HIF-2a hits; inhibition, % at 18.8 µM; AID 651589; MiaPaCa-2 HIF-1a luciferase reporter, desferoxamine, overnight; actives 72% (n = 1,800); shares compounds with HIF-2a inh;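 active means mean inhibition of the reporter signal across four replicates at the single tested dose of 50% or more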
A number is an active result; n = inactive; u = inconclusive; x = not tested or not shown. Rows were chosen to be rich in hits. Some 2.1% of all compounds tested hit in one or more screens of this group.

SMILES	EWS-Fli block	KKLEB cytotox	CF NFkB block	HIF-2a inh	PAX8 inh HTS	HIF-2a inh conf	HIF-1a cs	others
COc1ccccc1-c1cnc2c(c1)C(=O)N([C@H](C)CO)C[C@H](C)[C@H](CN(C)Cc1ccc(F)cc1)O2	n	x	x	x	n	x	x
CC1CCc2c(sc(NC(=O)CSc3ncn[nH]3)c2C#N)C1 (stereo not given)	64	n	n	91	n	95	90
COc1ccc2c3c([nH]c2c1)[C@H](CO)NCC31CCN(C(=O)Cc2cccnc2)CC1	n	x	x	x	n	x	x
O=C(O)C[C@@H]1C[C@H]2c3cc(NC(=O)C4CCC4)ccc3O[C@H]2[C@@H](CO)O1	x	x	x	x	n	x	x
Cn1c(=O)[nH]c(=O)c2c1nc([N+](=O)[O-])n2Cc1ccccc1	n	-85	109	97	101	x	x	Mdm2 MdmX conf=103
COc1ccc(C(=O)/C=C2/C(=O)Nc3ccccc32)cc1OC	n	n	n	40	n	42	n
CC(C)c1nnc(NC(=O)c2nc(S(=O)(=O)Cc3ccc(F)cc3)ncc2Cl)s1	x	-101	89	64	n	66	107	Mdm2 MdmX conf=103
Cc1ccc(S(=O)(=O)Nc2ccc3c(c2)C(=O)N([C@H](C)CO)C[C@H](C)[C@@H](CN(C)Cc2ccc(Cl)c(Cl)c2)OCCCC[C@@H](C)O3)cc1	n	x	x	x	n	x	x
N=c1n(CC(=O)c2ccc(Br)s2)c2ccccc2n1Cc1ccccc1	60	n	n	67	n	n	106	Mdm2 MdmX conf=102
Cc1cc(N2CCN(c3ccc([N+](=O)[O-])c4cccnc34)CC2)c2ccccc2n1	x	n	n	n	x	x	x	Mdm2 MdmX conf=102
Cc1ccnc(NC(=O)Nc2ccc(F)cc2)c1	x	n	n	n	x	x	x
CCOC(=O)C1=C(c2ccccc2)NC(=O)NC1c1ccc(O)c(OCC)c1 (stereo not given)	n	n	n	n	n	x	x
COc1ccc(N(C(=O)CCl)C(C(=O)NCCc2ccccc2)c2cccs2)cc1 (stereo not given)	n	-92	90	96	113	98	107
Cc1c(CCC(=O)N2CCC(C(=O)O)(c3ccccc3)CC2)c(=O)oc2cc3oc4c(c3cc12)CCCC4	n	n	n	63	x	78	n
CCCCOc1ccc(C(=O)C(CN2CCOCC2)c2ccccc2)cc1 (stereo not given)	x	n	n	87	x	n	105
Nc1ccc(C(=O)n2c3ccccc3c3ccccc32)cc1	x	n	n	78	x	92	85
COc1ccc(NC(=O)/C(Cl)=C(/Cl)S(=O)(=O)Cc2ccccc2)cn1	x	-53	84	94	x	100	106
CCOc1ccccc1NC(=O)N1CCC(C(=O)c2ccc(F)cc2)CC1	x	n	n	41	n	n	n
CCC(=O)Nc1ccc2c(c1)C(=O)N(C)C[C@H](OC)[C@@H](C)CN(Cc1ccncc1)[C@H](C)CO2	n	x	x	x	n	x	x
CCCCCCCCCCCCCCCC[N+](C)(C)CC	53	n	83	59	107	46	98
CSC(SC)=C(C#N)C(=O)c1ccccc1	u	-50	n	90	n	89	n
O=C(CCN1C(=O)/C(=C/c2ccccc2)SC1=S)NCCc1ccc(O)cc1	x	n	n	n	x	x	x	Mdm2 MdmX conf=102
O=S(=O)(c1ccccc1F)N1CCCCN2[C@H](CO)[C@H](c3ccc(-c4ccncc4)cc3)[C@H]2C1	n	x	x	x	n	x	x
C[C@@H]1CN([C@@H](C)CO)C(=O)Cc2cc(NC(=O)c3ccncc3)ccc2O[C@H]1CN(C)C(=O)Nc1ccccc1	n	x	x	x	n	x	x
O=C(C1CCOCC1)N1C[C@H]2[C@@H](c3ccccc31)[C@@H](CO)N2C(=O)Cc1ccccn1	n	x	x	x	n	x	x
N#Cc1c(N2CCCC(O)C2)nc(N)c2c(N)nc3c(c12)CC(=O)N3C12CC3CC(CC(C3)C1)C2 (stereo not given)	x	n	58	n	n	x	x	Mdm2 MdmX conf=91
C[C@H]1CCCCO[C@H](CN(C)C(=O)C2CCCCC2)[C@@H](C)CN([C@@H](C)CO)C(=O)c2cc(NS(=O)(=O)c3cn(C)cn3)ccc2O1	n	x	x	x	n	x	x
CCC(=O)Nc1ccc2c(c1)C(=O)N(C)C[C@@H](OC)[C@@H](C)CN(Cc1cccnc1)[C@@H](C)CO2	n	x	x	x	x	x	x
O=C(NC1=NCCS1)C1COc2ccccc2O1 (stereo not given)	x	n	n	83	x	90	85

Screening data: PubChem BioAssay, several laboratories
